IDE exosite inh = insulin-degrading enzyme (human) exo-site inhibition; P14735; purified IDE, FL-6b probe fluorescence polarization; active compounds read low; z-score at 20 µM; 6.3% of 17,000 active;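 active = z-score of -3 or lower, meaning strong loss of probe binding signal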;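 note: His-tagged human IDE residues 42-1019 made in E. coli with 30 nM FL-6b probe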
Target sequence (P14735 42-1019 limits assumed): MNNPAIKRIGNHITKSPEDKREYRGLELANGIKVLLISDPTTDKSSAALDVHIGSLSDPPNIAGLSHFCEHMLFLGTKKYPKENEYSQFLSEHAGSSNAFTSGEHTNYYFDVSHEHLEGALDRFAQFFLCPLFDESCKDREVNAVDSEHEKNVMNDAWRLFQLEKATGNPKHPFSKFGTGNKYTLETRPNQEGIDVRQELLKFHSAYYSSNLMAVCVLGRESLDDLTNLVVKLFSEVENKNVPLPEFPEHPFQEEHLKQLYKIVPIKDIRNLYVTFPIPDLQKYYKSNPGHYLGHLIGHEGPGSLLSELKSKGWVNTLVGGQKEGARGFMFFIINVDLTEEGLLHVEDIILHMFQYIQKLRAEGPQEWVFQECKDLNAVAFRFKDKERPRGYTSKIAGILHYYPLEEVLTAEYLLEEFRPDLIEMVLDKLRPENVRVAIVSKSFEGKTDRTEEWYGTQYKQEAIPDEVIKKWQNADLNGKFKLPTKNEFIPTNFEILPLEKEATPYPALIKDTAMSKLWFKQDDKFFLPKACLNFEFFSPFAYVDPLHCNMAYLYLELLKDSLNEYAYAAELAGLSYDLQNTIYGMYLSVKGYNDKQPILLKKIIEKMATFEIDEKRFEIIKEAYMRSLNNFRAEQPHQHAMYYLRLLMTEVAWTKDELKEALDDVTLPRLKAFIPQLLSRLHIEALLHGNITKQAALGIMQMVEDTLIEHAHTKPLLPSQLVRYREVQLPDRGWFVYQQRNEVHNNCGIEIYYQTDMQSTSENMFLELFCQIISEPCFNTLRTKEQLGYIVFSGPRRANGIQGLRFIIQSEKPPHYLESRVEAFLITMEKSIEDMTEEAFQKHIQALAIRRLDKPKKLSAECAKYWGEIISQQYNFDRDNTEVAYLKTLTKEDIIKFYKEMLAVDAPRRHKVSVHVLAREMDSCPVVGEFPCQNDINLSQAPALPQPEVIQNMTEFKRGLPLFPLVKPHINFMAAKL
Numbers stand for hits; i = inactive; ! = a repeat was not active. This excerpt belongs to a sample that is enriched for hits.

SMILES | IDE exosite inh
C[C@@H]1CCCCO[C@H](CN(C)S(=O)(=O)c2ccc(F)cc2)[C@@H](C)CN([C@@H](C)CO)C(=O)c2cc(N(C)C)ccc2O1 | i
O=C(NC1CCCC1)N1CCCCN2[C@H](C1)[C@H](c1ccc(-c3ccccc3)cc1)[C@@H]2CO | i
CCCC#Cc1ccc([C@H]2[C@@H](CO)N3C(=O)CN(C(=O)Nc4cc(F)ccc4F)C[C@@H]23)cc1 | i
O=C(C1CCC1)N1C[C@@H]2N[C@H](C1)C2c1ccc(-c2cccc(F)c2)cc1 (stereo partly drawn) | i
CCCNC(=O)N1[C@H](CO)[C@H](c2ccc(-c3ccccc3F)cc2)[C@@H]1C#N | i
O=C(NC1CCCC1)N1CCCCN2[C@H](C1)[C@H](c1ccc(-c3cncnc3)cc1)[C@@H]2CO | i
COc1cccc(C#Cc2ccc([C@@H]3[C@@H](CO)N(C(=O)C4CC4)[C@H]3C#N)cc2)c1 | i
CCC(=O)N1CC(=O)N2[C@@H](CO)[C@@H](c3ccc(-c4cccnc4)cc3)[C@@H]2C1 | i
O=C(NC1CCCC1)N1CCCCN2[C@@H](CO)[C@@H](c3ccc(/C=C/c4ccccc4)cc3)[C@@H]2C1 | -8.4
COc1ccccc1C#Cc1ccc([C@@H]2[C@@H](C#N)N(C(=O)C3CC3)[C@H]2CO)cc1 | -4.25
O=C(Nc1ccc(F)cc1)N1[C@H](CO)[C@H]2c3ccccc3NC[C@H]21 | i
CC(C)NC(=O)N1CCCCN2[C@@H](CO)[C@@H](c3ccc(C#C[C@H](C)O)cc3)[C@@H]2C1 | i
COc1ccc(NC(=O)N(C)C[C@H]2OCc3ccccc3-c3ccccc3C(=O)N([C@@H](C)CO)C[C@H]2C)c(OC)c1 | i
COc1ccc(C#Cc2ccc([C@H]3[C@@H](CO)N4C(=O)CN(C(=O)c5cccnc5)C[C@H]34)cc2)cc1 | i
CCS(=O)(=O)Nc1ccc2c(c1)C(=O)N(C)[C@H]1CC[C@@H](CC(=O)N3CCN(C)CC3)O[C@H]1CO2 | i
O=C(NC1CCCC1)N1CCCCN2[C@H](CO)[C@H](c3ccc(-c4ccncc4)cc3)[C@H]2C1 | i
Cc1cccc(-c2ccc(C3[C@@H]4CN(Cc5ccccc5)C[C@H]3N4)cc2)c1 (stereo partly drawn) | -5.1
O=C(C1CCCC1)N1CC(=O)N2[C@H](C1)[C@H](c1ccc(-c3ccccc3F)cc1)[C@@H]2CO | i
CCC(=O)N1CC(=O)N2[C@@H](CO)[C@H](c3ccc(C#Cc4cccc(F)c4)cc3)[C@@H]2C1 | i
C[C@H]1CN([C@@H](C)CO)C(=O)c2ccccc2-c2ccccc2CO[C@@H]1CN(C)S(=O)(=O)c1cccc(C#N)c1 | i
O=C(Nc1ccccc1F)N1CCCCN2[C@H](C1)[C@H](c1ccc(/C=C/c3ccccc3)cc1)[C@@H]2CO | i
C/C=C/c1ccccc1[C@@H]1[C@@H](CO)N(C(=O)c2cccnc2)[C@H]1C#N | i
COc1cccc(C#Cc2ccc([C@H]3[C@@H](CO)N(C(=O)C4CC4)[C@H]3C#N)cc2)c1 | i
N#Cc1ccc(-c2ccc(C3[C@@H]4CN(C(=O)c5ccccn5)C[C@H]3N4)cc2)cc1 (stereo partly drawn) | i
CC(=O)N1CCCCN2[C@H](CO)[C@H](c3ccc(-c4cccc(C(=O)N(C)C)c4)cc3)[C@@H]2C1 | i
SMILES | IDE exosite inh
COCC(=O)NC[C@@H]1[C@H](c2ccc(C3=CCCC3)cc2)[C@@H](CO)N1C(=O)C1CC1 | i
CC(=O)N(C[C@@H]1N[C@@H](CO)[C@@H]1c1ccc(-c2ccccc2)cc1)C(C)C | i
CN1CCN(C(=O)C[C@@H]2CC[C@H]3[C@@H](COc4ccc(NC(=O)C5CCOCC5)cc4C(=O)N3C)O2)CC1 | i
CN1C(=O)c2cc(NC(=O)Cc3cccs3)ccc2OC[C@H]2O[C@@H](CC(=O)NCCCN3CCOCC3)CC[C@@H]21 | i
COCC(=O)N1[C@@H](C#N)[C@@H](c2ccccc2)[C@@H]1CO | i
O=C(C1CCOCC1)N1C[C@@H]2N[C@H](C1)C2c1ccc(-c2ccccc2F)cc1 (stereo partly drawn) | -3!
O=C(CC1CC1)N1CC(=O)N2[C@H](CO)[C@@H](c3ccc(/C=C/c4ccccc4)cc3)[C@@H]2C1 | i
COc1ccc(NC(=O)N(C)C[C@H]2OCCCC[C@H](C)Oc3ccc(NC(=O)c4ccncc4)cc3C(=O)N([C@@H](C)CO)C[C@H]2C)cc1 | i
COc1ccc2c3c([nH]c2c1)[C@@H](CO)N(CC1CC1)CC31CN(C(=O)NC2CCCC2)C1 | i
CCC(=O)N1[C@H](CN(CC)C(=O)c2ccc(F)cc2)[C@@H](c2ccccc2)[C@@H]1CO | i
CN1C(=O)c2cc(NC(=O)c3ccc(F)c(F)c3)ccc2OC[C@H]2O[C@@H](CC(=O)Nc3ccc4c(c3)COC4)CC[C@@H]21 | i
COc1ccc(-c2ccc([C@H]3[C@H](C#N)N(C(=O)C4CCC4)[C@H]3CO)cc2)cc1 | i
C/C=C/c1ccc([C@@H]2[C@H]3CN(C(=O)CN(C)C)CCCCN3[C@H]2CO)cc1 | i
OC[C@H]1[C@H](c2ccc(C#Cc3ccccc3)cc2)[C@@H]2CN(CC3CCOCC3)CCCCN12 | -3.6
OC[C@@H]1[C@H](c2ccc(C#Cc3ccccc3)cc2)[C@H]2CN(CC3CCOCC3)CCCCN12 | -4.4
COc1cccc(C#Cc2ccc([C@@H]3[C@H](CO)N4C(=O)CN(C(C)=O)C[C@@H]34)cc2)c1 | -15.3
CCS(=O)(=O)Nc1ccc2c(c1)C(=O)N(C)[C@H]1CC[C@H](CC(=O)NCCCN3CCOCC3)O[C@@H]1CO2 | i
O=C(C1CCCCC1)N1CC(=O)N2[C@H](C1)[C@H](c1ccc(C#Cc3cccc(F)c3)cc1)[C@@H]2CO | i
CC(=O)N1CCCCN2[C@H](CO)[C@@H](c3ccc(-c4ccncc4)cc3)[C@@H]2C1 | i
O=C(NC1CCCCC1)N1CC(=O)N2[C@H](C1)[C@@H](c1ccc(/C=C/c3ccccc3)cc1)[C@@H]2CO | i
O=C1CN(S(=O)(=O)Cc2ccccc2)C[C@H]2[C@H](c3ccc(C#Cc4ccccc4)cc3)[C@@H](CO)N12 | i
CO[C@@H]1CN(C)C(=O)c2ccc(NC(=O)c3nc4ccccc4s3)cc2OC[C@H](C)N(Cc2cccnc2)C[C@@H]1C | i
O=C(Nc1ccccc1F)N1CC(=O)N2[C@H](CO)[C@@H](c3ccc(C#CC4CC4)cc3)[C@@H]2C1 | i
Cc1ccc(-c2ccc(C3[C@@H]4CN(S(=O)(=O)c5ccccc5)C[C@H]3N4)cc2)cc1 (stereo partly drawn) | i
Cc1ccc(-c2ccc([C@@H]3[C@@H](CO)N4C(=O)CN(C(=O)Cc5ccccn5)C[C@@H]34)cc2)cc1 | i
SMILES | IDE exosite inh
CC(=O)N1[C@H](CO)[C@@H]2c3ccccc3N(S(=O)(=O)c3ccccc3C)C[C@@H]21 | i
CCCNC(=O)N1CC2(CCN(Cc3nccs3)CC2)c2c([nH]c3cc(OC)ccc23)[C@H]1CO | i
Cc1ccccc1S(=O)(=O)N1CC(=O)N2[C@H](C1)[C@H](c1ccc(C#CCN(C)C)cc1)[C@@H]2CO | i
COc1cccc(-c2ccc(C3[C@@H]4CN(C(=O)c5cnccn5)C[C@H]3N4)cc2)c1 (stereo partly drawn) | -8.7!
Cc1ccccc1-c1ccc([C@@H]2[C@H](CO)N3CCCCN(C(=O)NC4CCCC4)C[C@@H]23)cc1 | -19
O=C(Cc1ccccn1)N1CC(=O)N2[C@H](CO)[C@H](c3ccc(-c4ccc(F)cc4)cc3)[C@@H]2C1 | i
CN1C(=O)c2cc(NC(=O)Nc3ccc(Cl)cc3)ccc2OC[C@H]2O[C@@H](CC(=O)NCCN3CCCCC3)CC[C@@H]21 | -4.65
